Shiga inhibitor: blocks Shiga toxin action in Vero cells | Vero cells, Shiga toxin protein synthesis inhibition reporter | inhibition, % at 38.7 µM | 290,000 compounds, 9.2% hits; in the data active means inhibition mostly above about 28%, no sharp cut-off; inactive means mostly below about 43%; further: 0% is about no effect
Lassa entry inh: Lassa virus entry inhibition; Lassa virus pseudotype entry inhibition, cell reporter; Potency, µM (doses to about 37.9 µM), without a hit: at the top dose activity change, negative = inhibition, hits mostly inhibitors; 300,000 compounds, 1.2% hits; calls by dose curve; tested in HEK293 cells; further: potency means the concentration at half of the fitted maximal effect; on the % scale 0 is the no-effect control and ±100 the full control effect; nearly all actives have a fitted effect of over 50% in size
Marburg entry inh: Marburg virus entry inhibition | 300,000 compounds, 1.8% hits | AID 540276 | Potency, µM (series often up to 37.8 µM), for inactives: at the top dose activity change, negative = inhibition, actives largely listed as inhibitors | Marburg virus pseudotyped entry inhibition, cell reporter; calls by dose curve; tested in HEK293 cells; further: potency means the concentration at half of the fitted maximal effect; on the % scale 0 is the no-effect control and ±100 the full control effect
CHX counter: affects cycloheximide protein synthesis inhibition readout, counter-screen | cell reporter, cycloheximide protein synthesis inhibition counterscreen | AID 2314 | max response, % | 300,000 compounds, 12% hits; in the data active means max response mostly above about 13%, no sharp cut-off; inactive means mostly below about 14%; further: read at 38.3 µM for the half of the compounds with a filed dose; 0% is about no effect
Active calls of the source: *; ? = inconclusive; · = not tested or not shown; [ ] = another dose, or the depositor's remark. Shown are actives, neighbours in structure and some others; about 12% of the full set was active somewhere.

SMILES | Shiga inhibitor | Lassa entry inh | Marburg entry inh | CHX counter
O=S(=O)(Nc1ccc(N2CCOCC2)cc1)c1c(F)cc(F)cc1Br | -15.5 | ? | 17.9%[46.1 µM] | -3.5
O=C(Nc1cccc(Cl)c1)c1cccnn1 | 24.9 | 4.0% | ? | 21.9
CC1CC(=O)N(c2ccc(N(C)Cc3ccccc3)c([N+](=O)[O-])c2)C1=O (stereo not given) | 54.1* | -0.5% | 9.1%[46.1 µM] | 18.0*
Cn1c(C(C#N)C(=O)Cc2cccc3ccccc23)nc2ccccc21 (stereo not given) | -4.3 | 2.7% | -0.8% | 7.5
C/C=C/c1ccc(OCCCCOc2ccc(OC)cc2)c(OC)c1 | -4.5 | 0.7% | ? | -2.8
Cc1nnc(SCC(=O)Nc2nc(-c3ccccc3)cs2)n1N | 10.1 | 3.7% | 6.9% | 8.6
COc1ccc2c(c1)Cc1sc(NC(=O)c3cccnc3)nc1-2 | 13.2 | 8.3% | 1.4%[46.1 µM] | 5.6
Cc1ccc(Nc2cc(C(=O)NCCCN3CCOCC3)c3ccccc3n2)cc1C | 40.1* | · | · | 38.4*
COc1ccc(OCCC(=O)N2CCOCC2)cc1 | 33.7 | 15.0% | ? | 7.7
CCc1ccc(Oc2c(C(F)(F)F)oc3c(CN4CCN(C)CC4)c(O)ccc3c2=O)cc1 | · | -13.7%[46.1 µM] | 1.5%[46.1 µM] | ·
COc1ccc(Nc2cc3n(c(=O)n2)CCc2cc(OC)c(OC)cc2-3)cc1 | 26.6 | ? | -7.8% | 17.4
CCCN1CCC(=O)N([C@H](CSc2ccc(C)cc2)CC(C)C)CC1 | 61.7* | · | · | 70.7*
CC(=O)c1cccc2c(O)c(C3=Nc4ccccc4C3=O)[nH]c12 | 88.5* | ? | -10.2% | 47.7*
O=C(O)c1ccc(COc2ccccc2Cl)cc1 | 145.2* | -8.2% | 9.8% | 28.5*
CC12CCC(C(N)C1=O)C2(C)C (stereo not given) | · | -22.5% | -1.4% | ·
C[C@H](NC(=O)c1ccco1)C(=O)Nc1nc(-c2ccccn2)cs1 | · | -12.4%[46.1 µM] | -7.4% | ·
COc1ccc(-c2cc(-c3ccc(O)cc3)nc(N)c2C#N)cc1OC | 36.5 | ? | 4.47µM* | 1.4
COC(=O)Nc1nc2ccc(C(=O)c3ccc(F)cc3)cc2[nH]1 | 8.2 | · | · | 11.4
Cc1[nH]ncc1-c1nc2ccccc2[nH]1 | 20.1 | 12.7%[46.1 µM] | ? | 0.6
O=C(O)CCC(=O)N1CCN(c2nc3ccccc3s2)CC1 | -35.9 | 21.9% | 0.0% | -0.9
C/C(CC(=O)Nc1ccc(N(C)C)cc1)=N\NC(=O)c1ccc(F)cc1 | 36.0* | · | · | 31.0*
COc1ccc(-c2cn(Cc3ccc(C(=O)c4ccccc4)cc3)nn2)cc1 | 62.0* | · | · | 43.0*
CCOc1cc(/C=C(/C#N)c2nc3ccccc3[nH]2)ccc1Oc1ccc([N+](=O)[O-])cn1 | 16.7 | ? | ? | 11.1*
C=CCSc1nc2ccccc2n1C(=O)/C=C/c1cc(OC)c(OC)c(OC)c1 | 111.4* | 9.2µM* | 13µM* | 49.5*
CCC1CCCCN1C(=O)CCCOc1ccccc1 (stereo not given) | 47.2 | ? | 24.9% | 43.5*
SMILES | Shiga inhibitor | Lassa entry inh | Marburg entry inh | CHX counter
Cc1cccn2c(=O)c3cc(C(=O)NCCN4CCOCC4)n(C)c3nc12 | 58.9* | 1.4% | -3.0% | 37.4*
N#CCN(N=Nc1ccccc1)c1ccccc1 | 70.9* | · | · | 37.7*
CCc1ccc(OCC(=O)NCCOc2ccccc2)cc1 | 65.5 | 0.6% | 11.0% | 27.3*
N#C/C(=C(/O)CN1CCN(c2ccccc2F)CC1)c1nc(-c2ccc(Cl)cc2)cs1 | -6.8 | 12.3% | -9.5% | 1.9
Cc1csc(NC(=O)Cc2ccc(Cl)cc2)n1 | · | ? | 3.9%[46.1 µM] | ·
COc1cc(CNc2ccc3[nH]c(=O)[nH]c3c2)ccc1OCc1cccc(C)c1 | 37.2 | ? | -20.1% | 21.2*
COc1ccc(-c2cn(Cc3ccc4ccccc4c3)nn2)cc1 | -6.1 | · | · | 0.6
CC(C)Oc1cccc(C(=O)C2CCCN(C(=O)c3ccoc3)C2)c1 (stereo not given) | 26.2* | ? | 17.9%[46.1 µM] | 16.2*
Cc1cccc(N2CCN(C(=O)CCn3c(=O)c4cccn4c4cccnc43)CC2)c1C | · | 9.7%[46.1 µM] | · | ·
CCn1c(/C=C/c2ccccc2[N+](=O)[O-])nc2ccccc2c1=O | 27.5 | 16.4%[46.1 µM] | -21.8%[46.1 µM] | 11.4
COc1ccc(C)cc1NC(=O)CNC(c1ccccc1)c1ccccc1 | 4.6 | · | · | 7.3
O=C(CCC1CCCN(C(=O)CCN2CCCCC2=O)C1)NCc1ccccc1F (stereo not given) | -10.6 | 11.2%[46.1 µM] | 0.7%[46.1 µM] | 13.7*
Clc1ccccc1/C=C/C=N/Nc1nc(N2CCOCC2)nc(N2CCOCC2)n1 | -0.6 | ? | ? | -5.7
COc1ccccc1CNC(=O)CCc1c(C)c2cc3c(C)c(C)oc3cc2oc1=O | · | 6.1%[46.1 µM] | ? | ·
O=C(CN1CCN(C(=O)c2ccccc2)CC1)Nc1ncc(Br)cc1Br | 7.2 | 4.2% | 6.5% | -0.9

High-throughput results from PubChem BioAssay.
